Laboratory results as given in PubChem BioAssay AID493247 (Broad Institute, 2011).
Entries with a potency or affinity are not part of this list. Records with an inconclusive call do not appear. The source made the active and inactive calls.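 Rule for the calls: active = falling luminescence with a fitted half-effect concentration at most ten times the top dose in every repeat; inconclusive = repeats disagree, poor fit, or flat moderate signal drop; inactive = the rest.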

Experiment: cytotoxicity in NIH/3T3 mouse fibroblasts, dose response, cytotoxicity control, cell-based, mouse embryonic fibroblasts, dry powder, set 2 (AID 493247)
Settings: NIH/3T3 cytotoxicity, CellTiter-Glo ATP luminescence, 90 h; series mostly up to 19.5 µM

Q: Which outcome does the source give for CCNC(=O)C1(C)CCCN(C(=O)Cc2ccc(OC)c(OC)c2)C1 (stereo unspecified) here?
A: inactive

Q: With COCCNC(=O)C1(C)CCCN(C(=O)c2cc(OC)c(OC)c(OC)c2)C1 (stereo unspecified) as the molecule, how does the outcome read?
A: inactive

Q: With CCCNC(=O)C1(C)CCN(C(=O)Cc2ccc(OC)c(OC)c2)C1 (stereo unspecified) as the molecule, how does the outcome read?
A: inactive

Q: Which outcome does the source give for COc1ccc(CCNC(=O)C2CCCCC2)cc1OC here?
A: inactive

Q: For COc1cc2c(cc1OC)C(C)N(CCC(N)=O)CC2 (stereo unspecified), which outcome is on record?
A: inactive

Q: Which outcome does the source give for COc1ccc(CCN2CC(C(=O)NCc3ccc(F)cc3)CC2=O)cc1OC (stereo unspecified) here?
A: inactive

Q: Which outcome does the source give for O=C(CNC(=O)c1ccco1)N/N=C/c1ccc([N+](=O)[O-])o1 here?
A: inactive

Q: Which outcome does the source give for CCCNC(=O)C1(C)CCCN(C(=O)c2ccc(OC(F)F)cc2)C1 (stereo unspecified) here?
A: inactive

Q: For COc1ccc(CCN(C)C(=O)C2CCCN(Cc3ccccc3C)C2)cc1OC (stereo unspecified), which outcome is on record?
A: inactive

Q: With CCNC(=O)C1CCCN(C(=O)c2cc(OC)c(OC)c(OC)c2)CC1 (stereo unspecified) as the molecule, how does the outcome read?
A: inactive

Q: Which outcome does the source give for CCNC(=O)C1(C)CCCN(Cc2cccc(Oc3ccccc3)c2)C1 (stereo unspecified) here?
A: inactive

Q: For COc1cc(CN2CCC(C(=O)NC(C)c3ccc(OC)c(OC)c3)CC2)cc(OC)c1 (stereo unspecified), which outcome is on record?
A: inactive

Q: Which outcome does the source give for CCNC(=O)C1(C)CCN(C(=O)c2ccc(OC)c(OC)c2)C1 (stereo unspecified) here?
A: inactive

Q: Which outcome does the source give for COc1ccc(CN2CCCC(C(=O)N3CCCC3)C2)c(OC)c1OC (stereo unspecified) here?
A: inactive

Q: With CN(Cc1ccccc1)C(=O)C1CCCN(Cc2ccccc2)C1 (stereo unspecified) as the molecule, how does the outcome read?
A: inactive

Q: With CCCNC(=O)C1(C)CCCN(C(=O)Cc2ccc(OC)c(OC)c2)C1 (stereo unspecified) as the molecule, how does the outcome read?
A: inactive
